Source: PubChem BioAssay AID504621 (Broad Institute, 2011)
The campaign covered roughly 310,000 compounds. About 970 (0.31%) were called active. Only a selection was taken, and actives are over-represented in it overall. Values without a mark were called inactive.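 The calls were made as follows: active = every replicate shows inhibition above about 80%, whatever the replicate mean (limit read from the data); inconclusive = mean inhibition reaches the set limit but some replicate falls short; inactive = the rest.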

Experiment: growth inhibition of PfHsp90-expressing yeast, primary screen, antimalarial PfHsp90 inhibitor project, S. cerevisiae, BacTiter-Glo luminescence, single point, set 2 (AID 504621);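 also: yeast relying on Plasmodium falciparum Hsp90 in place of its own; 0% = DMSO neutral controls and 100% = 20 µM radicicol positive controls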
Details: BacTiter-Glo ATP, 48 h, at 9.4 µM, stronger effect = higher value, yeast lacking PDR1 and PDR3 efflux regulators

| SMILES | inhibition |
| --- | --- |
| Cc1ccc(CS(=O)(=O)c2ncc(Cl)c(C(=O)Nc3nnc(C)s3)n2)cc1 | 7.63% |
| CC1(C)C2CCC1(C)C(OC(=O)c1ccc(O)cc1)C2 (stereo not given) | 11.7% |
| Cc1ccc(S(=O)(=O)c2cc3c(=O)n4cccc(C)c4nc3n(CCc3ccccc3)c2=N)cc1C | 0.767% |
| O=C1C=C(c2ccc(Cl)cc2)C(=O)N1Nc1ccccc1 | 134% (active) |
| O=S1(=O)CCOC[C@H](Cc2ccccc2)N1Cc1ccccc1Br | 10.2% |
| Cc1cc(OCCCC(=O)Nc2cc(S(=O)(=O)N3CCOCC3)ccc2N2CCOCC2)ccc1Cl | -7.69% |
| Nc1ccc2c(c1)C(O)c1ccc(Cl)cc1-2 (stereo not given) | -1.88% |
| CCCCN(CCCC)CCC(O)c1cc2c(Cl)cc(Cl)cc2c2cc(C(F)(F)F)ccc12 (stereo not given) | 110% (active) |
| COc1ccc(OCc2cn3c(C)cc(C)nc3n2)cc1 | -13.7% |
| C=CC[C@@H](Cc1ccc(F)cc1)C(=O)OC[C@H]1CCCN1C(=O)[C@H](CC=C)CC(=O)N(CCO)Cc1ccccc1 | 6.25% |
| CCOC(=O)[C@H]1[C@H]2COc3ccc(Br)cc3[C@@H]2N2C(=O)CN(C)C(=O)[C@@]12C | 3.33% |
| CCc1ccc(C(=O)C(C)OC(=O)CN2C(=O)NC3(CCCC3)C2=O)cc1 (stereo not given) | -1.32% |
| COc1ccc(Nc2ccc3ccccc3c2)cc1 | -39% |
| CC(C=Cc1ccccc1)=NNS(=O)(=O)c1ccc([N+](=O)[O-])cc1 | -1.29% |
| C[C@@H]1C[C@@H]2O[C@H]2/C=C\C=C\C(=O)Cc2c(Cl)c(O)cc(O)c2C(=O)O1 | 95% (active) |
| CSc1ncc(Cl)c(C(=O)Nc2cc(C)ccc2C)n1 | 7.23% |
| C=CCNC(=S)N1CCN(CCN=Cc2c(C)[nH]n(-c3ccc([N+](=O)[O-])cc3)c2=O)CC1 | -11.1% |
| Cc1cc([N+](=O)[O-])ccc1NS(=O)(=O)c1ccccc1 | -35.7% |
| OCc1ccc(OCCCOc2cccc3cccnc23)cc1 | 24.6% |
| c1ccc2sc(NN=C3CCCC3)nc2c1 | 7.45% |
| COc1cc(C(=O)NCc2ccncc2)cc(Br)c1OCc1ccccc1 | 46.3% |
| CC(=O)Oc1ccc2c(c1)C(=O)c1ccccc1C2=O | 6.15% |
| O=C(Nc1ccccc1Cl)O/N=C(/c1ccccc1)c1ccccn1 | 9.66% |

| SMILES | inhibition |
| --- | --- |
| O=C(/C=C/c1ccc(Cl)c([N+](=O)[O-])c1)c1ccc(O)cc1 | 12.9% |
| O=C(O)C(CCc1ccccn1)c1ccccc1 (stereo not given) | -16% |
| CC(=NNC(=S)N1CCCCCC1)c1ccccn1 | 91.4% (active) |
| CCS(=O)(=O)Nc1cccc(-c2cc(-c3ccccc3)c3cc(C)ccc3n2)c1 | 102% (active) |
| CCCCNC(=O)C(C)N(CCN(C)C)C(=O)CCCCCN1C(=O)NC(c2ccc(Cl)cc2)C(C(=O)OCc2ccccc2)=C1C (stereo not given) | -0.725% |
| CCN(CC)S(=O)(=O)c1ccc(N2CCCC2)c(NC(=O)c2ccc([N+](=O)[O-])o2)c1 | 7.78% |
| O=c1nc2s/c(=C\c3ccco3)c(=O)n2nc1Cc1ccccc1 | 109% (active) |
| CCCCN1CC(COc2ccccc2)Oc2cccc(F)c2S1(=O)=O (stereo not given) | -1.66% |
| CCOc1ccc(NC(=O)c2nc(SCC)ncc2Cl)cc1 | 15.7% |
| COc1ccc(-c2ccc3c(c2)[C@@H]2C[C@H](N(C)S(=O)(=O)c4ccccc4)[C@H]([C@H](C)O)C(=O)N2CC3)cc1 | 6.39% |
| CCCCCCCCCCOC(=O)Cn1c(COc2cccc(OC)c2)[n+](C)c2ccccc21 | -14.9% |
| COC(=O)c1ccc(NCc2cc(O)ccc2O)cc1 | 30.3% |
| COc1ccc(NC(=O)N2CCCC(c3nc(-c4ccc(F)cc4)no3)C2)cc1 (stereo not given) | -5.6% |
| Cc1nnsc1C(=O)N/N=C/c1ccccc1Cl | 1.6% |
| Cc1cccc(C)c1NC(=O)CN(C)C(=O)CCC(=O)c1ccccc1 | 3.14% |
| Cc1cccc(C)c1NC(=O)C(Cl)C(=O)c1ccccc1 (stereo not given) | 106% (active) |
| CC[C@@H]1Cc2cc(O)ccc2C2=C1c1ccc(O)cc1C[C@H]2CC | 108% (active) |
| COc1ccc(C(C[N+](=O)[O-])n2nc(C)cc2C)cc1 (stereo not given) | 104% (active) |
| CC(C)(C)OC(=O)N1CCC(C(=O)Nc2cccc(C(=O)NCCc3ccccc3)c2)CC1 | 5.32% |
| O=C(CN1C(=O)NC2(CCCCCCC2)C1=O)NCc1ccc(F)cc1 | 12.2% |
| CCCCNC(=O)C(C)N(CCN(C)C)C(=O)CCCN1C(=O)NC(c2ccc(Cl)cc2)C(C(=O)OCc2ccccc2)=C1C (stereo not given) | -3.34% |
| O=C(OC12CC3CC(CC(C3)C1)C2)c1ccc(NCc2cc(O)ccc2O)cc1 | 124% (active) |
| O=C(/C(=C/c1cccc(Cl)c1)c1nc2ccccc2[nH]1)c1ccccc1 | 86.9% (active) |

| SMILES | inhibition |
| --- | --- |
| CCN1C[C@@H]2[C@@H]3C(=O)N(C)C(=O)[C@@H]3[C@](C)(C1=O)N2C(=O)c1ccccc1 | -20.8% |
| COc1ccc(CCNC(=O)COc2cc(C)cc3oc(=O)c(C)c(C)c23)cc1OC | -2.49% |
| S=c1[nH]nc(-c2cc(-c3ccccc3)n[nH]2)n1/N=C/c1c2ccccc2cc2ccccc12 | -28.2% |
| CC[C@]12c3[nH]c4ccc(OC)cc4c3CCN1C(=O)C(CC(=O)NCc1ccco1)C[C@@H]2C(=O)N1CCN(C(=O)C2CC2)CC1 (stereo not given in full) | 0.556% |
| O=S(=O)(NC1CC1)c1ccc(Cl)cc1 | -7.47% |
| COc1cc(/C=N/O)cc(Br)c1OCc1cccc(Cl)c1 | 121% (active) |
| O=C(CC(n1cncn1)C(Cl)(Cl)Cl)c1ccc([N+](=O)[O-])cc1 (stereo not given) | 123% (active) |
| O=S(=O)(NC1CC2CCC1C2)c1ccc(Cl)cc1 (stereo not given) | 104% (active) |
| COc1cccc(CNC(=O)CCCC(=O)Nc2cccc([N+](=O)[O-])c2)c1 | -1.23% |
| NC(=O)C1CCN(C(=O)c2cc(S(=O)(=O)N3CCN(c4ccccc4)CC3)ccc2Cl)CC1 | -2.95% |
| C/C(=N\NC(=O)Cc1ccc(Cl)cc1)c1ccccn1 | -4.85% |
| CN(C(=O)c1cccc(NC(=O)Cc2ccc(NC(=O)C3CCCN(C(=O)C4CCCC4)C3)cc2)c1)C1CCC1 (stereo not given) | 3.19% |
| CC(=O)Oc1ccccc1C1=NN(C(C)=O)C(c2ccccc2)C1 (stereo not given) | 6.42% |
| O=S(=O)(Cc1ccc(Cl)cc1Cl)c1ccc(Cl)cc1 | -35.8% |
| COc1ccccc1NC(=O)N(O)C1(C#N)CCCCC1 | -17.6% |
| Cc1ccc(C)c(N2CCN(C(=O)CCc3nc(-c4cccc(C(F)(F)F)c4)no3)CC2)c1 | -1.63% |
| O=C(NN=Cc1ccc([N+](=O)[O-])cc1)C1CC1 | -9.96% |
| CCOC(=O)c1ccc(N2C(=O)CC(N3CC(C)OC(C)C3)C2=O)cc1 (stereo not given) | 11.2% |
| CCN1/C(=C\c2ccc3ccccc3[n+]2CC)Sc2cc(C)ccc21 | 87.5% (active) |
| CN(C)CCNC(=O)c1ccc(Cl)c2cc3ccccc3nc12 | -3.1% |
| CN(C)C(=S)N=c1ssc(=S)n1Cc1ccco1 | -41.1% |
| O=C1/C(=C\c2ccc(O)cc2)CCC1CNc1ccc(Cl)cc1 (stereo not given) | 42.3% |
| COc1cccc2oc(CCc3ccccc3)cc(=O)c12 | 8.03% |

| SMILES | inhibition |
| --- | --- |
| O=C(NN=Cc1ccccc1O)NN=Cc1ccccc1O | 15.3% |
| Cc1[nH]n(-c2ccccc2)c(=O)c1N=Nc1ccccc1C(=O)N1CCCCC1 | 9.24% |
| COc1ccc(C(=O)/C=C/c2ccc(OC3CSC3)cc2)cc1 | 12.6% |
| NS(=O)(=O)c1ccc(CCNC(=O)c2ccc(Cl)c(S(=O)(=O)N3CCCCCC3)c2)cc1 | -11.9% |
| C#CCOCCOCCOCCNc1nc(N2CCN(C(=O)Cn3cc(CCO)nn3)CC2)nc(N2CCN(C(=O)[C@H](CCCCN)n3cc(CCCC)nn3)CC2)n1 | -9.73% |
| O=C(CNC(=O)c1cc(S(=O)(=O)N2CCOCC2)ccc1N1CCCC1)Nc1ccc(F)c(F)c1 | -6.44% |
| O=C(CCC(=O)OCc1ccc(Cl)cc1)Nc1ccccc1 | -21.6% |
| CC(=O)Oc1ccc(OC(C)=O)c2c1C1C=CC2CC1 | -4.99% |
| O=C(Nn1cnnc1)c1ccc([N+](=O)[O-])cc1 | 10.8% |
| Cc1cc(-c2n[nH]c(=S)n2/N=C/C(Br)=C/c2ccccc2)n[nH]1 | 109% (active) |
| CCC(=O)/C(=C(/O)c1ccccc1)c1nc2ccccc2[nH]1 | -12.2% |
| COc1cccc(C=CC(=O)C=CC=Cc2ccccc2)c1 | 16.4% |
| CC1(C)C(=O)CCC2(C)C1=CCC1C2C(=O)CC2(C)C1CCC2(O)C(=O)CO (stereo not given) | 20.2% |
| Oc1ccc(/C=N/N(Cc2ccccc2)c2ccccc2)cc1 | 96.6% (active) |
| O=C(Nc1ccc(S(=O)(=O)N2CCOCC2)cc1)C1CCN(S(=O)(=O)c2ccc(Cl)cc2)CC1 | -11.4% |
| Cc1nc2nc(SCC(=O)NCc3ccco3)nn2c(C)c1Cc1ccccc1 | -0.223% |
| O=C(Cc1ccccc1)n1nc(-c2ccccc2)nc1NCc1ccco1 | -9.78% |
| COc1ccc(C(=O)Nc2cccc(/C=C(/CCC(=O)O)c3nc4ccccc4s3)c2)cc1 | -6.48% |
| CCCCC(=O)Nc1ccc(C(=O)Nc2cc(C(F)(F)F)ccc2Cl)cc1 | -1.45% |
| CCCN(CCC)S(=O)(=O)c1cc2c(cc1Br)CCN2C(=O)CC | -17.7% |
| CC(=O)N(C1=C(Cl)C(=O)c2ccccc2C1=O)c1ccc(C(=O)O)cc1 | 13.4% |
